Key:
Settings in all cases: concentration: 1 μM, replicates: in singlicate; n = 1
GRK1 = system: GRK1
GRK2 = system: T1, GRK2
T1 construct: gene ADRBK1

GRK3 = system: T2, GRK3
T2 construct: gene ADRBK2

GRK4 = system: GRK4
GRK7 = system: GRK7
GSK3A = system: GSK3A
GSK3B = system: GSK3B
HASPIN = system: T3, HASPIN
T3 construct: gene GSG2

HCK = system: HCK
HIPK1 = system: HIPK1
HIPK2 = system: HIPK2
HIPK3 = system: HIPK3
HIPK4 = system: HIPK4
HPK1 = system: HPK1
HUNK = system: HUNK
ICK = system: ICK
IGF1R = system: IGF1R
IKK-alpha = system: T4, IKK-alpha
T4 construct: gene CHUK

IKK-beta = system: T5, IKK-beta
T5 construct: gene IKBKB

IKK-epsilon = system: T6, IKK-epsilon
T6 construct: gene IKBKE
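Further: KINOMEscan kinase panel screen.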

| SMILES | %Inh (GRK1) [%] | %Inh (GRK2) [%] | %Inh (GRK3) [%] | %Inh (GRK4) [%] | %Inh (GRK7) [%] | %Inh (GSK3A) [%] | %Inh (GSK3B) [%] | %Inh (HASPIN) [%] | %Inh (HCK) [%] | %Inh (HIPK1) [%] | %Inh (HIPK2) [%] | %Inh (HIPK3) [%] | %Inh (HIPK4) [%] | %Inh (HPK1) [%] | %Inh (HUNK) [%] | %Inh (ICK) [%] | %Inh (IGF1R) [%] | %Inh (IKK-alpha) [%] | %Inh (IKK-beta) [%] | %Inh (IKK-epsilon) [%] |
| --- | --- | --- | --- | --- | --- | --- | --- | --- | --- | --- | --- | --- | --- | --- | --- | --- | --- | --- | --- | --- |
| CN1c2ccc(-c3ccc(C(=O)NCCO)cc3)cc2-c2[nH]ncc2S1(=O)=O | 4 | 0 | 0 | 1 | 22 | 8 | 32 | 21 | 16 | 67 | 52 | 39 | 16 | 22 | 0 | 0 | 7 | 0 | 0 | 31 |
| c1ccc(-c2ccc3c(-c4ccnc(Nc5ccc6c(c5)OCCO6)n4)cnn3n2)cc1 [GW818941] | 0 | 7 | 0 | 11 | 0 | 12 | 0 | 0 | 16 | 0 | 0 | 0 | 21 | 47 | 0 | 8 | 9 | 21 | 14 | 6 |
| Cc1ccc(O)cc1Nc1cc(C(F)(F)F)nc2ccc(-c3ccncc3)cc12 [GW630823] | 0 | 0 | 0 | 0 | 0 | 5 | 0 | 0 | 18 | 8 | 0 | 0 | 9 | 0 | 3 | 0 | 5 | 0 | 0 | 0 |
| Fc1ccc(Nc2nccc(-c3c(-c4ccc(Cl)cc4)nn4ncccc34)n2)cc1F [GW829058] | 22 | 11 | 18 | 21 | 35 | 0 | 31 | 37 | 15 | 33 | 11 | 36 | 19 | 16 | 40 | 25 | 6 | 34 | 29 | 0 |
| Fc1cccc(COc2ccc(Nc3ncnc4sc(-c5ccc[nH]5)cc34)cc2Cl)c1 [GW707818] | 0 | 0 | 0 | 0 | 0 | 22 | 3 | 0 | 0 | 0 | 0 | 1 | 0 | 39 | 10 | 0 | 0 | 0 | 0 | 0 |
| COc1cc2ncnc(Nc3ccc(OCc4ccccc4Br)c(Cl)c3)c2cc1OC.Cl [GI261590] | 0 | 0 | 41 | 0 | 0 | 0 | 10 | 34 | 25 | 0 | 0 | 0 | 0 | 33 | 11 | 0 | 0 | 32 | 16 | 18 |
| COc1cc2c(Nc3cccc(NC(=O)c4ccccc4)c3)ncnc2cc1OCCCN1CCOCC1 [GSK223810] | 0 | 14 | 0 | 15 | 0 | 0 | 0 | 0 | 0 | 0 | 0 | 0 | 7 | 55 | 0 | 0 | 0 | 0 | 0 | 19 |

Source: PMC5540273 (PLoS ONE, 2017)
